Results on 40 compounds are retold here after PubChem BioAssay.

SMILES strings stand for the structures. A number with no mark means an inactive call. How the calls were made is not given here.

This assay relates to Aerobactin synthetase IucA (Klebsiella pneumoniae hvKP1). Description: IucA enzyme inhibition, primary screen, biochemical, Spectrum library (AID 1346200).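 Further: 100% = wells without compound and 0% = wells lacking enzyme.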 The note with it: malachite green pyrophosphate, A620, at 8 µM, stronger effect = lower value.
With `CN(C)CCc1c[nH]c2ccc(Cn3cncn3)cc12`, the activity remaining is 102%.
The figure for `CC(C)=CCC/C(C)=C/CC/C(C)=C/CC/C(C)=C/CC/C(C)=C/CC/C(C)=C/CC/C(C)=C/CC/C(C)=C/CC/C(C)=C/CO` is 105%; for `C[C@H](CCC(=O)O)[C@H]1CCC2C3C(=O)CC4CC(=O)CC[C@]4(C)C3CC(=O)[C@@]21C` (stereo not given in full) it is 122%.
As for `NC(=O)c1ccccc1O`, the activity remaining was 88.1%.
The figure for `O=C(O)c1ccccc1O` is 121%.
As for `NC[C@H]1O[C@H](OC2[C@@H](N)C[C@@H](N)[C@H](O[C@H]3O[C@H](CO)[C@@H](O)[C@H](N)[C@H]3O)[C@H]2O)[C@H](O)[C@@H](O)[C@@H]1O` (stereo not given in full), the activity remaining is 97%.
For `CC(CCC(=O)O)[C@H]1CCC2C3CC[C@@H]4C[C@H](O)CC[C@]4(C)C3CC[C@@]21C` (stereo not given in full), the activity remaining is 91.8%.
The figure for `NC(Cc1ccc(Cl)cc1)C(=O)O` (stereo not given) is 108%.
The figure for `CC(=O)Oc1cccc(O)c1` is 114%.
The value for `CC(=O)Oc1cc(OC(C)=O)c2c(c1)O[C@H](c1ccc(OC(C)=O)c(OC(C)=O)c1)[C@H](OC(C)=O)C2` was 108%.
On to `COc1cc(O)c2c(c1)C(=O)c1cc(C)cc(O)c1C2=O`, for which the activity remaining is 97.7%.
For `CNCC[C@@H](Oc1ccccc1)c1ccccc1`, the activity remaining was 111%.
The figure for `C=C[C@@](C)(O)CCC1C(=C)C[C@H](OC(C)=O)C2C(C)(C)CCCC12C` (stereo not given in full) is 118%.
Take `O=C1[C@H](CCC(O)c2ccc(F)cc2)[C@@H](c2ccc(O)cc2)N1c1ccc(F)cc1` (stereo not given in full): the activity remaining was 122%.
As to `CC(C)C1=CC2=CCC3[C@](C)(CCC[C@]3(C)C(=O)O)C2CC1` (stereo not given in full), the activity remaining was 94.8%.
`CO[C@@]1(NC(=O)C(C(=O)O)c2ccc(O)cc2)C(=O)N2C(C(=O)O)=C(CSc3nnnn3C)CO[C@@H]21` (stereo not given in full): the activity remaining is 102%.
The value for `Cc1cc2nc3c(=O)[nH]c(=O)nc-3n(CC(O)C(O)C(O)CO)c2cc1C` (stereo not given) was 106%.
The figure for `NC(COCc1ccccc1)C(=O)O` (stereo not given) is 105%; for `C=C1C2=CC(=O)O[C@@H](c3ccoc3)[C@]2(C)CCC1[C@@]1(C)C=CC(=O)C(C)(C)[C@@H]1CC(=O)OC` (stereo not given in full) it is 100%; for `COc1ccnc(CS(=O)c2nc3ccc(OC(F)F)cc3[nH]2)c1OC` (stereo not given) it is 127%.
Regarding `COC(=O)C[C@H]1C(C)(C)C2(O)OC34CC2C(=O)[C@]1(C)C3CC[C@]1(C)C4=CC(=O)O[C@H]1c1ccoc1` (stereo not given in full), the activity remaining is 105%.
The value for `C#C[C@]1(O)CCC2C3CCc4cc(O)ccc4C3CC[C@@]21C` (stereo not given in full) was 105%; that for `CN(C)/N=N/c1nc[nH]c1C(N)=O` was 107%; that for `CN(C)CCc1c[nH]c2ccc(C[C@H]3COC(=O)N3)cc12` was 112%.
The figure for `COc1ccc2c(c1)OC/C(=C/c1ccc(OC)c(OC)c1)C2=O` is 123%; for `COc1ccc2cc(CCC(C)=O)ccc2c1` it is 99.8%.
For the compound `Nc1ccc(S(=O)(=O)Nc2nccs2)cc1`, the activity remaining is 101%.
The value for `CCC(C)C(NC)C(=O)O` (stereo not given) was 116%; that for `C=CCSC[C@@H](N)C(=O)O` was 98.6%; that for `Nc1ncnc2c1ncn2C1O[C@H](COP(=O)(O)O)[C@@H](O)[C@H]1O` (stereo not given in full) was 98%.
On to `CN(CCOc1ccc(CC2SC(=O)NC2=O)cc1)c1ccccn1` (stereo not given), for which the activity remaining was 113%.
In the case of `COc1ccc2c(=O)ccoc2c1`, the activity remaining is 120%.
The figure for `CC[C@@H]1OC(=O)C[C@@H](O)[C@H](C)[C@@H](O[C@@H]2O[C@H](C)[C@@H](O)[C@H](N(C)C)[C@H]2O)[C@@H](CCN2C[C@H](C)C[C@H](C)C2)C[C@@H](C)C(=O)/C=C/C(C)=C\[C@@H]1CO[C@@H]1O[C@H](C)[C@@H](O)[C@@H](OC)[C@H]1OC` is 112%; for `C[C@]12CCC3c4ccc(OS(=O)(=O)O)cc4CCC3C1CC[C@H]2O` (stereo not given in full) it is 102%; for `O=C1c2ccccc2C(=O)c2c1ccc(O)c2O` it is 112%.
For the compound `CC(=O)O[C@@H]1C[C@@]23C[C@@]24CC[C@H](O[C@@H]2OC[C@@H](O)[C@H](O)[C@H]2O)C(C)(C)C4CCC3[C@]2(C)C[C@@H]3OC4(C[C@@H](C)[C@@H]3[C@@]12C)O[C@H](O)[C@]1(C)O[C@H]41` (stereo not given in full), the activity remaining is 87.7%.
Turning to `C[C@]12CCC3c4ccc(OC(=O)c5ccccc5)cc4CCC3C1CCC2=O` (stereo not given in full), the activity remaining is 116%.
The value for `O=c1cc(-c2ccccc2)oc2cccc(O)c12` was 99.1%.
The value for `Cc1ccccc1OCC(O)CO` (stereo not given) was 95.2%.
On to `Oc1ccc(Cl)cc1Cc1cc(Cl)ccc1O`, for which the activity remaining was 108%.
